# Screening data (PubChem BioAssay)
# Gli-Sufu block – Gli-Sufu pathway antagonists, primary screen, luciferase luminescence, Sufu-KO-LIGHT cells, uHTS | Sufu-KO-LIGHT fibroblasts, Gli luciferase reporter luminescence | 340,000 compounds, 0.74% hits | inhibition, % at 5 µM;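 active means inhibition above about 55%, limit read from the data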;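 further: 0% = DMSO-treated cells and 100% = wells with medium but no cells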
# Mdm2 MdmX PPI – inhibitors of human Mdm2-MdmX association, primary screen, cell-based, luminescence, split luciferase, SaOS-2, uHTS; Protein Mdm4 (Homo sapiens) + E3 ubiquitin-protein ligase Mdm2 (Homo sapiens), …; SaOS-2 split-luciferase Mdm2/MdmX complementation; inhibition, % at 8 µM; 330,000 compounds, 3% hits; AID 485346, 2010;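 active means inhibition of at least 50% at 8 µM in the primary screen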
# Target sequence (O15151 whole entry, looked up): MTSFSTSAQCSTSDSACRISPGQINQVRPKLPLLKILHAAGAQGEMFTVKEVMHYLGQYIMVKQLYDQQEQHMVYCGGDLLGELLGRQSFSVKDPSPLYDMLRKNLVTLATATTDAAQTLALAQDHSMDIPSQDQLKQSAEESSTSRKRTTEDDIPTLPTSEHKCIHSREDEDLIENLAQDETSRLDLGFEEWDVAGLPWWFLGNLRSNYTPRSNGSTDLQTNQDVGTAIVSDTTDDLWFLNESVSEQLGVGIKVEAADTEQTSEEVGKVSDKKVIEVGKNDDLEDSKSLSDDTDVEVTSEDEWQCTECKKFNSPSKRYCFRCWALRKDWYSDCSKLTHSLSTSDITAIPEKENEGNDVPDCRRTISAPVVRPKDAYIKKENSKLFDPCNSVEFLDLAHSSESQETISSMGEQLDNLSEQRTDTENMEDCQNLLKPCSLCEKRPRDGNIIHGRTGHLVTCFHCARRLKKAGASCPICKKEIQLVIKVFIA
# Target sequence (Q00987 whole entry, looked up): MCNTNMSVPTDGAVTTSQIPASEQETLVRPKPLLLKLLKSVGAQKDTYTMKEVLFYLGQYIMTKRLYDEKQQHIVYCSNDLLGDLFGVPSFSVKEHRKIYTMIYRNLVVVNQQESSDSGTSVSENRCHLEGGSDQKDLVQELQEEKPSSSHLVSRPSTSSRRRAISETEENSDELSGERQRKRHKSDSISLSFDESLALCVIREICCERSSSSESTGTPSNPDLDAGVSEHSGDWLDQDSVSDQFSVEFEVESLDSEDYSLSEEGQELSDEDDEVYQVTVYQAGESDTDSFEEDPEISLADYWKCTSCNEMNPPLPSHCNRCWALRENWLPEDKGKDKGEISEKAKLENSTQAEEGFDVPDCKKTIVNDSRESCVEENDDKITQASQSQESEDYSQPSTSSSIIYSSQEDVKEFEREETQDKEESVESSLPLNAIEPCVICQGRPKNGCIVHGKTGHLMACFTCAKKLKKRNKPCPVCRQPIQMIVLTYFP
# Beta apoptosis – inhibitors of cytokine-induced beta cell apoptosis, primary screen, luminescence; INS-1E cytokine-induced death, ATP luminescence, 48 h; percent of positive-control rescue, neutral wells zero; protection from apoptosis, % (no concentration beside the values); 300,000 compounds, 0.8% hits;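 active means Every replicate reaches about 75%, or at least half do and their mean reaches it too, limit read from the data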;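 further: 0% = cytokine-treated negative control wells and 100% = positive control rescue; higher means more ATP so stronger rescue from cytokine killing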
# CSC inhib – cancer stem cell viability inhibitors, primary screen, luminescence. cancer stem cell-like cells viability. inhibition, % at 7.5 µM. 300,000 compounds, 1.1% hits. AID 2717, 2010; in the data active means inhibition above about 75%; tested in HMLE shEcad cells
# MPTP block – mitochondrial permeability transition pore inhibitors, primary screen, biochemical, isolated mouse mitochondria, absorbance | Ca2+ swelling absorbance, 30 min | inhibition, % at 10 µM | 360,000 compounds, 1.4% hits | AID 602449, 2012;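 active means inhibition of 50% or more, scaled per plate between neutral and stimulator controls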;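 further: 0% = DMSO wells given calcium and 100% = 1 mM EGTA wells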
# NR3A LBD binder – binders of NR3A ligand-binding domain, primary screen, biophysical, differential scanning fluorimetry, uHTS; Glutamate receptor ionotropic, NMDA 3A (GRIN3A) ligand-binding domain; NR3A LBD differential scanning fluorimetry, Tm shift; 0% = protein alone, 100% = glycine-bound protein; Tm shift relative to glycine control, % at 25 µM; 340,000 compounds, 2.5% hits; AID 1259313, 2017;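 active means melting temperature shift of at least 10% of the positive control shift, at one fixed dose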
# Mdm2 MdmX conf – Mdm2-MdmX complex disruptors, retested hits, confirmation, luminescence, single concentration; Mdm2-MdmX binding, luminescent assay; AID 489028, 2010; 10,000 compounds, 55% hits; inhibition, % at 8 µM; shares compounds with Mdm2 MdmX PPI; in the data active means inhibition above about 40%
# FLuc counter – full-length luciferase signal inhibition, confirmation, counter-screen for Mdm2/MdmX interaction inhibitor project, cell-based, single concentration, SaOS-2; shares compounds with Mdm2 MdmX PPI; SaOS-2 full-length luciferase counterscreen, luminescence; inhibition, % at 8 µM; 6,200 compounds, 77% hits;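 active means mean inhibition at 8 µM reaching about 37%, which flags the compound as non-specific, limit read from the data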;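 further: p53-null SaOS-2 cells with luciferase driven by a doxycycline-inducible promoter; compound on cells about two nights before reading with doxycycline added after day one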
# * = called active by the depositor; ? = inconclusive; nt = not tested or not shown. Shown are actives, neighbours in structure and some others; about 6.6% of the full set was active somewhere.
SMILES,Gli-Sufu block,Mdm2 MdmX PPI,Beta apoptosis,CSC inhib,MPTP block,NR3A LBD binder,Mdm2 MdmX conf,others
O=C1N/C(=C/c2ccc(Br)s2)C(=O)N1c1ccccc1,-28,51*,-1,-1,0,1,26,
CCOc1ccc(N(C)S(=O)(=O)c2ccc(-c3cc(C)no3)s2)cc1,34,61*,15,62,0,-14,53*,FLuc counter=84*
Cc1cc(C)c2nc(NNC(=O)c3ccc(S(=O)(=O)N4CC(C)CC(C)C4)cc3)sc2c1 (stereo not given),-10,84*,106*,118*,10,5,70*,FLuc counter=23
Cc1ccnc(N2C(=O)c3cccc4c([N+](=O)[O-])ccc(c34)C2=O)c1,8,100*,18,121*,2,-2,6,
COC(=O)c1scc(C)c1NC(=O)c1ccc(Cl)cc1,11,6,-5,-10,0,1,nt,
O=S(=O)(c1ccc(Cl)nc1)N1CCCC1,0,22,2,-7,-1,0,nt,
CC1=C(C(=O)OC(C)C)C(c2ccccc2)NC(=S)N1C (stereo not given),0,15,-2,-9,2,7,nt,
COC(=O)[C@H](C)NC(=O)N1CCC(Cc2ccccc2)CC1,13,-19,-3,-1,0,1,nt,
CCNC1=C(Cl)C(=O)c2ccccc2C1=O,-9,16,55,-7,4,-1,nt,
Cc1ccccc1C(=O)Nc1cccc(NC(=O)Cn2cnc3c(=O)n(C)c(=O)n(C)c32)c1,32,51*,10,-5,-2,0,34,
CC[C@H](C)[C@@H](CO)NC(=O)[C@H]1O[C@@H](n2ccc(=O)[nH]c2=O)[C@H](O)[C@@H]1O,nt,nt,nt,nt,0,nt,nt,
COCCn1c(C)cc(O)c(C(=O)Nc2cccc(Cl)c2)c1=O,-9,65*,-9,-2,1,0,52*,FLuc counter=42*
CCOc1cc(CNCCc2ccc(S(N)(=O)=O)cc2)cc(Cl)c1OCc1ccccc1,46,67*,51,18,46,-16,37,FLuc counter=53*
COc1ccc(N2CCN(CCCn3c(=S)[nH]c4ccccc4c3=O)CC2)cc1,12,86*,8,33,2,0,67*,FLuc counter=47*
CC(O)CNc1ncnc2nc[nH]c12 (stereo not given),6,33,0,-25,-3,0,nt,
CC1=CC(=O)C(C(C)C)=C/C1=C(\c1cc(C(C)C)c(OP(=O)(O)O)cc1C)c1ccccc1C(=O)O,-11,75*,4,101*,0,-5,68*,FLuc counter=50*
O=C(CCC(=O)N1CCN(S(=O)(=O)c2ccc([N+](=O)[O-])cc2)CC1)N1CCOCC1,24,-2,-5,-3,-2,8,nt,
C/C(=N\Nc1ccc2nncn2n1)c1ccccn1,74*,81*,80*,98*,-3,-1,84*,FLuc counter=48*
CNC(=O)c1nnsc1S(=O)c1ccc(Cl)cc1 (stereo not given),11,98*,nt,nt,-2,1,94*,FLuc counter=3
CCN(CC)CCNc1cc(C)nc2c1C(=O)C(=O)C=C2N1CCCCC1,-6,65*,-7,54,3,3,67*,FLuc counter=29
Cc1ccc(C(NC(=O)N2CCOCC2)=C(Cl)Cl)cc1F,-2,51*,-12,40,-1,2,12,
c1ccc(OCCSc2nc3ccccc3[nH]2)cc1,-37,-16,6,-16,-6,-15,nt,
CC(C)CCn1c(=O)c2ccccc2n2c(CCC(=O)NC3CCN(Cc4ccccc4)CC3)nnc12,10,77*,2,nt,1,-3,58*,FLuc counter=49*
COCCCN1C(=O)C(CC(=O)NCC2CCCCC2)CC(C(=O)N(C(C)C)C(C)C)=C1C (stereo not given),nt,nt,nt,nt,-2,nt,nt,
CCCN(CC(=O)Nc1ccccc1C)C(=O)C1CC(=O)N(c2ccc(CC)cc2)C1 (stereo not given),8,1,0,0,0,2,nt,
SMILES,Gli-Sufu block,Mdm2 MdmX PPI,Beta apoptosis,CSC inhib,MPTP block,NR3A LBD binder,Mdm2 MdmX conf,others
COc1ccccc1C(=O)/C=C/c1ccc(N2CCCCC2)c([N+](=O)[O-])c1,-28,99*,nt,nt,1,-5,37,FLuc counter=70*
CC1Cc2ccccc2N1S(=O)(=O)c1cnc(Cl)c(Cl)c1 (stereo not given),3,30,-3,0,1,3,nt,
COc1cccc(-c2nc(-c3ccccn3)no2)c1,-14,55*,nt,17,nt,1,33,FLuc counter=57*
Cc1cc(NC(=O)c2ccc(C(C)(C)C)cc2)no1,-54,nt,nt,nt,0,-1,nt,
C[C@@H]1CCCCO[C@@H](CN(C)S(=O)(=O)c2cn(C)cn2)[C@@H](C)CN([C@H](C)CO)C(=O)c2cc(NC(=O)Nc3ccc(C(F)(F)F)cc3)ccc2O1,nt,nt,nt,nt,0,nt,nt,
Cc1sc(NC(=O)CCl)c(C(=O)c2ccccc2)c1C,0,54*,8,15,4,-3,4,
CN1CC(=O)N(CC(=O)Nc2ccc3c(c2)CCC3)C1=O,nt,13,-6,-4,0,-2,nt,
Cc1ccc(NC(=O)CNC(=O)c2cccc(C)c2)nc1,-10,76*,nt,43,0,1,48*,FLuc counter=62*
Nc1nccc(-c2ccc(-n3cccc3)cc2)n1,-43,-10,-8,-12,0,-1,nt,
CCc1nn(C(CC)C(=O)NCCCN2CC(C)CC(C)C2)c(=O)c2cc3oc(C)cc3n12 (stereo not given),30,16,-2,-4,0,0,nt,
FC(F)(F)c1cccc(Oc2nc(-c3ccccc3)nnc2C(F)(F)F)c1,2,7,-7,-6,1,-1,nt,
OC(CN1CCCCC1)Cn1c2ccc(Cl)cc2c2cc(Cl)ccc21 (stereo not given),45,75*,nt,?,-1,-9,20,
